The full data set covers some 7,900 targets. This sample favours those with a hit. About 0.6% of all pairs of compound and target were hits.
Assays:
Assay in all cases: log2 fold change, soluble protein after heating vs DMSO (PISA); higher = thermal stabilisation; K562 cells, 10 uM, 30 min; active = over 0.2 and 3.5 SD of the protein, either way, in both replicates (recomputed)
[1] = compound: CS(=O)(=O)c1ccc(-c2cnc(N)c(C(=O)Nc3ccccc3)n2)cc1
Outline: (§1)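 K562 cells at 2×10^6 cells/mL were exposed to 10 μM compound for 30 min, then aliquots were heated for 3 min across 48°C-58°C, pooled, and extracted in PBS containing 0.5% NP-40 at 4°C. The supernatant after 21,000xg for 90 min was taken as soluble protein and measured by TMTpro 16plex LC-MS/MS with channel sums equalised. Thermal stability is reported relative to control samples, with values from duplicates. Fold changes are given on a log2 scale.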

crizotinib = compound: C[C@@H](Oc1cc(-c2cnn(C3CCNCC3)c2)cnc1N)c1c(Cl)ccc(F)c1Cl [crizotinib]
Outline: as §1

[2] = compound: C[C@@H]1COCCN1C2=NC(=NC(=C2)C3(CC3)S(=O)(=O)C)C4=C5C=CNC5=CC=C4
Outline: as §1

[3] = compound: C[C@H](C1=CC=C(C=C1)C(=O)NC2=C3C=CNC3=NC=C2)N
Outline: as §1

duvelisib = compound: C[C@H](Nc1ncnc2nc[nH]c12)c1cc2cccc(Cl)c2c(=O)n1-c1ccccc1 [duvelisib]
Outline: as §1

gandotinib = compound: Cc1cc(Nc2cc(CN3CCOCC3)c3nc(C)c(Cc4ccc(Cl)cc4F)n3n2)n[nH]1 [gandotinib]
Outline: as §1

tozasertib = compound: Cc1cc(Nc2cc(N3CCN(C)CC3)nc(Sc3ccc(NC(=O)C4CC4)cc3)n2)n[nH]1 [tozasertib]
Outline: as §1

[4] = compound: Cc1cc(SCc2sc(-c3ccc(C(F)(F)F)cc3)nc2C)ccc1OCC(=O)O
Outline: as §1

doramapimod = compound: Cc1ccc(-n2nc(C(C)(C)C)cc2NC(=O)Nc2ccc(OCCN3CCOCC3)c3ccccc23)cc1 [doramapimod]
Outline: as §1

ispinesib = compound: Cc1ccc(C(=O)N(CCCN)[C@@H](c2nc3cc(Cl)ccc3c(=O)n2Cc2ccccc2)C(C)C)cc1 [ispinesib]
Outline: as §1

bafetinib = compound: Cc1ccc(NC(=O)c2ccc(CN3CC[C@H](N(C)C)C3)c(C(F)(F)F)c2)cc1Nc1nccc(-c2cncnc2)n1 [bafetinib]
Outline: as §1

[5] = compound: Cc1cccc(CC(=O)N2CCc3c2ccc(-c2cn(C)c4ncnc(N)c24)c3F)n1
Outline: as §1

nilotinib = compound: Cc1cn(-c2cc(NC(=O)c3ccc(C)c(Nc4nccc(-c5cccnc5)n4)c3)cc(C(F)(F)F)c2)cn1 [nilotinib]
Outline: as §1

[6] = compound: Cc1nc(Nc2n[nH]c3c2CN(C(=O)N[C@H](CN(C)C)c2ccccc2)C3(C)C)c2sccc2n1
Outline: as §1

dasatinib = compound: Cc1nc(Nc2ncc(C(=O)Nc3c(C)cccc3Cl)s2)cc(N2CCN(CCO)CC2)n1 [dasatinib]
Outline: as §1

[7] = compound: Cc1ncc(-c2ccnc(Nc3ccc(S(C)(=O)=O)cc3)n2)n1C(C)C
Outline: as §1

[8] = compound: Cn1cc(-c2ccc3c(c2)CCN3C(=O)Cc2cccc(C(F)(F)F)c2)c2c(N)ncnc21
Outline: as §1

[9] = compound: Cn1cc(-c2ccc3nnc(C(F)(F)c4ccc5ncccc5c4)n3n2)cn1
Outline: as §1

tipifarnib = compound: Cn1cncc1[C@@](N)(c1ccc(Cl)cc1)c1ccc2c(c1)c(-c1cccc(Cl)c1)cc(=O)n2C [tipifarnib]
Outline: as §1

mubritinib = compound: FC(F)(F)c1ccc(/C=C/c2nc(COc3ccc(CCCCn4ccnn4)cc3)co2)cc1 [mubritinib]
Outline: as §1

Measured: log2 fold change

ADD2 (UniProt P35612)
Sequence of UniProt P35612 (P35612 whole entry, looked up): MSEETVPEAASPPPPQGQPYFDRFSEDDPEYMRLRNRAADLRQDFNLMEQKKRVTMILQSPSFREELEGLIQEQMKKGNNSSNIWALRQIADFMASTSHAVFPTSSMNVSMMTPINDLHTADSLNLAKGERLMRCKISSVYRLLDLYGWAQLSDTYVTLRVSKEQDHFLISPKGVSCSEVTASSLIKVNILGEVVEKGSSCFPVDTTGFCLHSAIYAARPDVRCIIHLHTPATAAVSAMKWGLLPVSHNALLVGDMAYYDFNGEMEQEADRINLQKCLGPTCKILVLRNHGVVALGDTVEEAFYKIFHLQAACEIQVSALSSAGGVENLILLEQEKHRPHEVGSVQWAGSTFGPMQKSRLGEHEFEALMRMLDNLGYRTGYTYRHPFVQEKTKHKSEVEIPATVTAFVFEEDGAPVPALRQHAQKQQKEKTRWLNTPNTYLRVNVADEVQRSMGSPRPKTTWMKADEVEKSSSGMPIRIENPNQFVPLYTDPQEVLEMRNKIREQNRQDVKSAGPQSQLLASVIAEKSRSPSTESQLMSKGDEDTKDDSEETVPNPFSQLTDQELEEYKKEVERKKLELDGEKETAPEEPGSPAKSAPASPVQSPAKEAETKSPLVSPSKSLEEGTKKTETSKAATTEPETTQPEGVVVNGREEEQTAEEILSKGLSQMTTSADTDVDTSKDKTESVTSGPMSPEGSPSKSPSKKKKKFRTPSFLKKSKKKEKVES
inactive: [1] 0.021 | crizotinib -0.005 | [2] 0.022 | [3] -0.052 | duvelisib 0.017 | gandotinib -0.042 | tozasertib -0.057 | [4] -0.029 | doramapimod 0.016 | ispinesib 0.088 | bafetinib 0.012 | [5] 0.011 | nilotinib 0.022 | [6] -0.026 | dasatinib -0.033 | [7] -0.048 | [8] 0.029 | [9] 0.001 | tipifarnib 0.035 | mubritinib 0.011

BRAP (UniProt Q7Z569)
Sequence of UniProt Q7Z569 (Q7Z569 whole entry, looked up): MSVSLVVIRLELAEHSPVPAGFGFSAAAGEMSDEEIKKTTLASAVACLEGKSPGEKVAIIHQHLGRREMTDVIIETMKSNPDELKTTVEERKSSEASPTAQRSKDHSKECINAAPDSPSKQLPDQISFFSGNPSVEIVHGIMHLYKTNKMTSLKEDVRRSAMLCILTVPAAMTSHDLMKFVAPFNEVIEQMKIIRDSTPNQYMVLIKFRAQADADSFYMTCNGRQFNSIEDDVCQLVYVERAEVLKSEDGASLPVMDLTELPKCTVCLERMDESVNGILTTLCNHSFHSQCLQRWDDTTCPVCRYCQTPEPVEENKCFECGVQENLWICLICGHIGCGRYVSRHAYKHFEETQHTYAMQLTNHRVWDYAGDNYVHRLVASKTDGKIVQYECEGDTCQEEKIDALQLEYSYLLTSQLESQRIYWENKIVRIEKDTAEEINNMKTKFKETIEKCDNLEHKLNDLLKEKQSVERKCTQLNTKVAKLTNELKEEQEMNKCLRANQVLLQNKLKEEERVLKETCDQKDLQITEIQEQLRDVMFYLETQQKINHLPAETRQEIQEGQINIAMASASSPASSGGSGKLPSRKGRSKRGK
inactive: [1] 0.027 | crizotinib -0.205 | [2] 0.008 | [3] -0.01 | duvelisib -0.046 | gandotinib -0.024 | tozasertib 0.072 | [4] 0.093 | doramapimod 0.081 | ispinesib -0.089 | bafetinib 0.026 | [5] 0.017 | nilotinib -0.087 | [6] -0.186 | dasatinib -0.097 | [7] -0.116 | [8] -0.067 | [9] -0.066 | tipifarnib -0.04 | mubritinib 0.056

ACADM isoform 2 (UniProt P11310)
Sequence of UniProt P11310 (P11310 whole entry, looked up): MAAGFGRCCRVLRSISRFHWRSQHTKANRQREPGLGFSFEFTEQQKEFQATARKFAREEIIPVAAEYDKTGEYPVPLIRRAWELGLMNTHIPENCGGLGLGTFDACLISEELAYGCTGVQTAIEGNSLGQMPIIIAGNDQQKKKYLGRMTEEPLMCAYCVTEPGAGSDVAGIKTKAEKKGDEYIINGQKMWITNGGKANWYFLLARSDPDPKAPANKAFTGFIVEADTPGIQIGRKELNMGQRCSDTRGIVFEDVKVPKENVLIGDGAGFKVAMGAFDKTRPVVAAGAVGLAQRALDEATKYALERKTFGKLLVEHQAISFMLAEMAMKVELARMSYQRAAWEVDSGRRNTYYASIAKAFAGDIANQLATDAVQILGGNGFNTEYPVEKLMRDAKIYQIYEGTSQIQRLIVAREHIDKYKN
inactive: [1] 0.075 | crizotinib 0.022 | [2] 0.018 | [3] -0.073 | duvelisib 0.018 | gandotinib 0.049 | tozasertib -0.022 | [4] -0.01 | doramapimod -0.059 | ispinesib 0.052 | bafetinib -0.073 | [5] 0.002 | nilotinib -0.013 | [6] 0.025 | dasatinib -0.054 | [7] -0.002 | [8] 0.039 | [9] 0.024 | tipifarnib 0.012 | mubritinib 0.016

ANKZF1 (UniProt Q9H8Y5)
inactive: [1] 0.031 | crizotinib -0.037 | [2] -0.135 | [3] 0.174 | duvelisib -0.15 | gandotinib 0.007 | tozasertib 0.021 | [4] -0.068 | doramapimod -0.059 | ispinesib -0.349 | bafetinib 0.104 | [5] -0.047 | nilotinib -0.151 | [6] -0.29 | dasatinib -0.04 | [7] 0.018 | [8] -0.005 | [9] -0.126 | tipifarnib 0.026 | mubritinib -0.074

ARFIP1 (UniProt P53367)
active: [9] 0.461
inactive: [1] 0.833 | crizotinib -0.309 | [2] 0.026 | [3] -0.061 | duvelisib 0.161 | gandotinib -0.223 | tozasertib -0.065 | [4] 0.014 | doramapimod 0 | ispinesib -0.232 | bafetinib -0.198 | [5] 0.077 | nilotinib -0.177 | [6] -0.148 | dasatinib -0.113 | [7] 0.05 | [8] 0.069 | tipifarnib -0.115 | mubritinib -0.054

AGPAT3 isoform 3 (UniProt Q9NRZ7)
Sequence of UniProt Q9NRZ7 (Q9NRZ7 whole entry, looked up): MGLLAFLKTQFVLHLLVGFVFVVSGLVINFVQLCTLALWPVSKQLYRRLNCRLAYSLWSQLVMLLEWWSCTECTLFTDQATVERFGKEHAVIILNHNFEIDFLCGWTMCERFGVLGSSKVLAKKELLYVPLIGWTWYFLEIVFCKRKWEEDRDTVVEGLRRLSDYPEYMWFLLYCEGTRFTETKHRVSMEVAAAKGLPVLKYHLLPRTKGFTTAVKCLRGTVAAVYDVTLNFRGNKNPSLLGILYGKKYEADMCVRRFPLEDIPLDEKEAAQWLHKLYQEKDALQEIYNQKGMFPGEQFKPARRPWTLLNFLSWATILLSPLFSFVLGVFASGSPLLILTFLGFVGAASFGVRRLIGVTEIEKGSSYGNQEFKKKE
inactive: [1] -0.051 | crizotinib -0.04 | [2] 0.125 | [3] -0.074 | duvelisib 0.005 | gandotinib -0.004 | tozasertib -0.002 | [4] 0.023 | doramapimod 0.004 | ispinesib -0.074 | bafetinib -0.057 | [5] 0.04 | nilotinib -0.012 | [6] 0.004 | dasatinib -0.092 | [7] -0.007 | [8] 0.033 | [9] 0.018 | tipifarnib -0.025 | mubritinib 0.062

ACAP2 (UniProt Q15057)
inactive: [1] 0.032 | crizotinib 0.033 | [2] 0.069 | [3] 0.023 | duvelisib 0.023 | gandotinib -0.07 | tozasertib 0.026 | [4] 0.047 | doramapimod -0.059 | ispinesib 0.002 | bafetinib 0.093 | [5] 0.052 | nilotinib -0.006 | [6] -0.05 | dasatinib -0.04 | [7] 0.051 | [8] -0.073 | [9] -0.051 | tipifarnib -0.097 | mubritinib 0.016

ACSF3 (UniProt Q4G176)
Sequence of UniProt Q4G176 (Q4G176 whole entry, looked up): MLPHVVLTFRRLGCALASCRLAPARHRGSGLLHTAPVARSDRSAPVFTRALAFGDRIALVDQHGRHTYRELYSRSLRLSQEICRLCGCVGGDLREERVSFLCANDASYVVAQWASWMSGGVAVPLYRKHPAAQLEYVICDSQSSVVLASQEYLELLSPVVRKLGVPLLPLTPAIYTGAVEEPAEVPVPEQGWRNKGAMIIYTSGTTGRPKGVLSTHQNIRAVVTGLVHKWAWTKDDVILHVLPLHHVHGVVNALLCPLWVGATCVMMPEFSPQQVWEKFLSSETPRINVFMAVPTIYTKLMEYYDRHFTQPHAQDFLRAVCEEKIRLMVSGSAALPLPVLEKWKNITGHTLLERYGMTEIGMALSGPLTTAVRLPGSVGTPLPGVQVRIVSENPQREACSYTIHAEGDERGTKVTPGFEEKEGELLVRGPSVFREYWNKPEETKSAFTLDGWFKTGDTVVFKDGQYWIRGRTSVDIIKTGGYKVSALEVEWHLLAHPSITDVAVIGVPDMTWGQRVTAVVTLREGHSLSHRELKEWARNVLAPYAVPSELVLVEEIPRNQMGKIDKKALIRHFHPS
inactive: [1] 0.018 | crizotinib 0.063 | [2] -0.002 | [3] 0.026 | duvelisib 0.014 | gandotinib 0.09 | tozasertib 0.023 | [4] 0.022 | doramapimod -0.027 | ispinesib 0.174 | bafetinib -0.13 | [5] -0.105 | nilotinib 0.084 | [6] 0.135 | dasatinib -0.073 | [7] 0.022 | [8] -0.278 | [9] -0.02 | tipifarnib 0.062
active: mubritinib -0.433

ATAD3B (UniProt Q5T9A4)
Sequence of UniProt Q5T9A4 (Q5T9A4 whole entry, looked up): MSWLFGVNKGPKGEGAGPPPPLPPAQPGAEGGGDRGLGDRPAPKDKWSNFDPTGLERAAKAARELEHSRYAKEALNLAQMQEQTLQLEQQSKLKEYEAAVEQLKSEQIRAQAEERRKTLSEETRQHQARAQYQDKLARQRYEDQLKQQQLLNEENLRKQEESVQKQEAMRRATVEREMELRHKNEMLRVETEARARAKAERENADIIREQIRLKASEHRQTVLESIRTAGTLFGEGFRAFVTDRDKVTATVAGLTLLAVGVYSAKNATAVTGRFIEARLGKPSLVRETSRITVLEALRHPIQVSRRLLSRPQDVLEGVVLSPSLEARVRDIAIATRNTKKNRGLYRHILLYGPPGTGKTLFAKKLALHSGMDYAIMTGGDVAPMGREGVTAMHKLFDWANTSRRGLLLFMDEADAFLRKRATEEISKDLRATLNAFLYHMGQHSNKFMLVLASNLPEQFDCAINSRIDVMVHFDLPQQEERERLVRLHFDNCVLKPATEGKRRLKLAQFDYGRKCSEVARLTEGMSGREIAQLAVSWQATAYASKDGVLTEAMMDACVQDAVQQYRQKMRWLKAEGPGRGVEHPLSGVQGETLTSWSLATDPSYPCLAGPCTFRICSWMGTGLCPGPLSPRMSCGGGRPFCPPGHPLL
inactive: [1] 0.009 | crizotinib -0.171 | [2] -0.112 | [3] 0.191 | duvelisib -0.05 | gandotinib 0.033 | tozasertib 0.034 | [4] 0.105 | doramapimod 0.137 | bafetinib -0.014 | [5] 0.018 | nilotinib -0.072 | [6] -0.039 | dasatinib -0.099 | [7] 0.027 | [8] -0.103 | [9] -0.186 | tipifarnib 0.03 | mubritinib -0.37
active: ispinesib -0.544

ASNS (UniProt P08243)
inactive: [1] 0.003 | crizotinib -0.015 | [2] 0.044 | [3] -0.045 | duvelisib 0.025 | gandotinib 0.002 | tozasertib -0.018 | [4] -0.016 | doramapimod -0.026 | ispinesib 0.031 | bafetinib -0.055 | [5] 0.02 | nilotinib 0.002 | [6] 0.021 | dasatinib 0 | [7] -0.003 | [8] 0.034 | [9] 0.015 | tipifarnib -0.033 | mubritinib 0.012

ABHD16A (UniProt O95870)
inactive: [1] -0.012 | crizotinib 0.277 | [2] 0.029 | [3] 0.033 | duvelisib 0.014 | gandotinib 0.158 | tozasertib -0.009 | [4] 0.012 | doramapimod 0.136 | ispinesib 0.125 | bafetinib 0.132 | [5] -0.056 | nilotinib 0.177 | [6] 0.055 | dasatinib 0.029 | [7] -0.058 | [8] 0.087 | [9] -0.075 | tipifarnib -0.01 | mubritinib 0.071

ATP6V0A1 isoform 3 (UniProt Q93050)
Sequence of UniProt Q93050 (Q93050 whole entry, looked up): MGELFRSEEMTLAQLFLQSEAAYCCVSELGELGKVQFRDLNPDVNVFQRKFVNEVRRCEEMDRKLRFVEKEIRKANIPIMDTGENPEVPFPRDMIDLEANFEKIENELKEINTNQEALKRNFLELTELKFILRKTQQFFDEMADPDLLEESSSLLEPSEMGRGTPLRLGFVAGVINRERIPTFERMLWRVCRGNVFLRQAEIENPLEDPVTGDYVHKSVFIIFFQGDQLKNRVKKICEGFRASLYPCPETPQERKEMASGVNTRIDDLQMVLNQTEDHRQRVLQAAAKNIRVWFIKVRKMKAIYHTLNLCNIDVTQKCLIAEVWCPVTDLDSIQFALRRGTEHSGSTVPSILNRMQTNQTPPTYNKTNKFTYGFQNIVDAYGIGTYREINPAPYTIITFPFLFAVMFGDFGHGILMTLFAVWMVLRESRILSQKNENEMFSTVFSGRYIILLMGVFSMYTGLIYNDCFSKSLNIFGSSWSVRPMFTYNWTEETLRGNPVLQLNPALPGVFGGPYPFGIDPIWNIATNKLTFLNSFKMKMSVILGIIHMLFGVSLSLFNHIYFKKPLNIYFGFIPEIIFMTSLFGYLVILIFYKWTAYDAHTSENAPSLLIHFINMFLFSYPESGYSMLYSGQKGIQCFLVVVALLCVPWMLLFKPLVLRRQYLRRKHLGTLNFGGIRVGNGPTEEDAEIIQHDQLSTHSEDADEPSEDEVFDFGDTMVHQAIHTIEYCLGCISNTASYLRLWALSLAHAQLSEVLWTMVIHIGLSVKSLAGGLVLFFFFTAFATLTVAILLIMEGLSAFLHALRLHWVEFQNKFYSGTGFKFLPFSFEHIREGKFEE
active: ispinesib -0.446
inactive: [1] -0.041 | crizotinib -0.349 | [2] -0.27 | [3] 0.225 | duvelisib -0.093 | gandotinib 0.094 | tozasertib 0.073 | [4] 0.144 | doramapimod 0.152 | bafetinib -0.12 | [5] 0.153 | nilotinib -0.026 | [6] -0.029 | dasatinib 0.018 | [7] -0.079 | [8] -0.097 | [9] -0.098 | tipifarnib 0.038 | mubritinib -0.026

ACACB (UniProt O00763)
inactive: [1] 0.078 | crizotinib -0.152 | [2] -0.13 | [3] 0.341 | duvelisib -0.113 | gandotinib 0.041 | tozasertib -0.013 | [4] 0.289 | doramapimod 0.168 | ispinesib -0.188 | bafetinib 0.145 | [5] -0.021 | nilotinib -0.109 | [6] -0.251 | dasatinib -0.03 | [7] -0.026 | [8] -0.09 | [9] -0.059 | tipifarnib -0.14 | mubritinib -0.147

ATP1B3 (UniProt P54709)
Sequence of UniProt P54709 (P54709 whole entry, looked up): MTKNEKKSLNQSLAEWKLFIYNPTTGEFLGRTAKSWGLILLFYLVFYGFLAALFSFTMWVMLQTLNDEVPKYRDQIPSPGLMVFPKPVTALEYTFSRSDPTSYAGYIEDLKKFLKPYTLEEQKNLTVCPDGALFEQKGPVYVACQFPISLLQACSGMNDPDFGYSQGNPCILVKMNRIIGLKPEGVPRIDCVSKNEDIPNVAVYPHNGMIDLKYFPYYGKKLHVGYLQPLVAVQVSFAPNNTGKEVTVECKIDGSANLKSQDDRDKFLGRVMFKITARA
inactive: [1] 0.053 | crizotinib 0.111 | [2] 0.027 | [3] -0.152 | duvelisib 0.028 | gandotinib -0.013 | tozasertib -0.019 | [4] -0.04 | doramapimod -0.042 | ispinesib 0.165 | bafetinib 0 | [5] -0.039 | nilotinib 0.06 | [6] -0.003 | dasatinib 0.027 | [7] 0.021 | [8] 0 | [9] -0.02 | tipifarnib 0.065 | mubritinib 0.043

ALDH2 (UniProt P05091)
Sequence of UniProt P05091 (P05091 whole entry, looked up): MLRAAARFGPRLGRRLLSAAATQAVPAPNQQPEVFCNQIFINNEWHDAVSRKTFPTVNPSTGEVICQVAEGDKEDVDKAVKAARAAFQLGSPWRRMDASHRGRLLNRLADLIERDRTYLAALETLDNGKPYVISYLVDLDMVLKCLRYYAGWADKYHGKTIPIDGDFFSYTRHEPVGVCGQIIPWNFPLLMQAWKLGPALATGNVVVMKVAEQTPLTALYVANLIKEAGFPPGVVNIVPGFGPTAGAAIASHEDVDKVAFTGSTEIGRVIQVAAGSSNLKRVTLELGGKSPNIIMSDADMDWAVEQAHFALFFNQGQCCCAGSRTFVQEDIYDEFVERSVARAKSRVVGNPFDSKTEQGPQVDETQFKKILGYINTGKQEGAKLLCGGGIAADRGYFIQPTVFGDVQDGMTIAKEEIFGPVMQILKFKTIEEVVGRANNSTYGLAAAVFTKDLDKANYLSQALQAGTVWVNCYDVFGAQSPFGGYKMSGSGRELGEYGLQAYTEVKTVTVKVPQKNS
inactive: [1] -0.047 | crizotinib -0.044 | [2] 0.051 | [3] -0.038 | duvelisib 0.056 | gandotinib -0.088 | tozasertib -0.039 | [4] 0.022 | doramapimod 0.033 | ispinesib -0.023 | bafetinib 0.009 | [5] -0.02 | nilotinib 0.006 | [6] -0.016 | dasatinib -0.034 | [7] 0.019 | [8] 0.072 | [9] 0.059 | tipifarnib -0.005 | mubritinib 0.07

AP2A2 isoform 2 (UniProt O94973)
inactive: [1] 0.022 | crizotinib -0.076 | [2] -0.033 | [3] -0.186 | duvelisib 0.009 | gandotinib -0.057 | tozasertib -0.091 | [4] -0.021 | doramapimod 0.03 | ispinesib 0.024 | bafetinib 0.02 | [5] 0.031 | nilotinib -0.027 | [6] 0.009 | dasatinib 0.062 | [7] -0.018 | [8] 0.006 | [9] -0.074 | tipifarnib -0.006 | mubritinib 0.035
